In PubChem BioAssay (EPA / NIEHS):
Results filed as inconclusive are left out. Active and inactive are the calls of the source. How the source made its calls: active means hit-call score of the fitted dose curve at least 0.9, where 1 is the maximum; inconclusive means response in the unintended direction; inactive means score below 0.9.

Columns and labels:
[1] = ATG_XTT_Cytotoxicity: Cytotoxicity Assessment in the Attagene TRANS-FACTORIAL HepG2 Assay (AID 2283584)
Summary of the method: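 HepG2 cells transiently transfected with GAL4-UAS multiple reporter units, dosed 24 h; cytotoxicity read by XTT as loss of signal versus DMSO baseline.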

[2] = TOX21_p53_BLA_p2_viability: Viability Assessment in the Tox21 HCT-116 p53 Agonism Beta-lactamase Assay, Phase 2 (AID 2283591);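 further: compound exposure lasted 16 h at 37 °C; actives lower the ATP signal meaning cytotoxicity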
Summary of the method: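 Cytotoxicity readout: CellTiter-Glo ATP luminescence, 30 min at room temperature, after the beta-lactamase read. Cells were HCT116 exposed 16 h at 37C to compounds pin-transferred at 217-fold dilution from DMSO stocks.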

[3] = molecular target: Cellular tumor antigen p53 (Homo sapiens) (UniProt P04637); experiment: TOX21_p53_BLA_p2_ratio: Tox21 HCT-116 p53 Agonism Beta-lactamase Assay, Ratio, Phase 2 (AID 2283592)
Summary of the method: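 HCT-116 cells with p53-responsive beta-lactamase reporter, 4000 cells/well, preincubated 5 h, then compound in DMSO (217-fold dilution) for 16 h at 37C. CCF4-AM substrate 2 h at room temperature; 460/530 nm emission ratio fitted upward versus DMSO.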

[4] = molecular target: Cellular tumor antigen p53 (Homo sapiens) (UniProt P04637); experiment: TOX21_p53_BLA_p3_ratio: Tox21 HCT-116 p53 Agonism Beta-lactamase Assay, Ratio, Phase 3 (AID 2283596)
Summary of the method: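 HCT116 p53-bla cells (4000/well) given compound in DMSO (217-fold dilution) after 5 h, incubated 16 h at 37C. CCF4-AM substrate 2 h at room temperature; 460/530 nm emission ratio, gain fitted against DMSO.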

[5] = molecular target: Cellular tumor antigen p53 (Homo sapiens) (UniProt P04637); experiment: TOX21_p53_BLA_p5_ratio: Tox21 HCT-116 p53 Agonism Beta-lactamase Assay, Ratio, Phase 5 (AID 2283599)
Summary of the method: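 Beta-lactamase reporter ratio (blue 460 nm over green 530 nm, 405 nm excitation) after 2 h CCF4-AM loading, in HCT-116 cells exposed 16 h at 37 C to compounds pinned at 217-fold dilution. Increases relative to DMSO baseline scored.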

[6] = TOX21_p53_BLA_p5_viability: Viability Assessment in the Tox21 HCT-116 p53 Agonism Beta-lactamase Assay, Phase 5 (AID 2283600)
Summary of the method: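 HCT-116 p53 beta-lactamase reporter cells, 4000/well, were exposed to compound (pin transfer, 217-fold dilution) for 16 hours at 37C. Cellular ATP was read by CellTiter-Glo luminescence after 30 min at room temperature.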

[7] = TOX21_p53_BLA_p4_viability: Viability Assessment in the Tox21 HCT-116 p53 Agonism Beta-lactamase Assay, Phase 4 (AID 2283597);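 further: hits lower the luminescence signal meaning cytotoxicity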
Summary of the method: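 HCT-116 p53-bla cells, 4000/well, dosed after 5 h attachment and incubated 16 h at 37 °C, 5% CO2. Viability from CellTiter-Glo ATP luminescence after 30 min at room temperature, taken after the beta-lactamase read; loss of signal indicates cytotoxicity.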

[8] = molecular target: Cellular tumor antigen p53 (Homo sapiens) (UniProt P04637); experiment: TOX21_p53_BLA_p4_ratio: Tox21 HCT-116 p53 Agonism Beta-lactamase Assay, Ratio, Phase 4 (AID 2283601)
Summary of the method: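 Signal is the blue/green (460nm/530nm) ratio of cleaved versus uncleaved CCF4-AM substrate, read after 2 h substrate loading. Cells were HCT116 carrying the p53-responsive beta-lactamase reporter, dosed 16 h at 37C, 5% CO2; CellTiter-Glo measured in parallel.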

[9] = TOX21_p53_BLA_p3_viability: Viability Assessment in the Tox21 HCT-116 p53 Agonism Beta-lactamase Assay, Phase 3 (AID 2283593);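 further: cells exposed to compound for 16 h before reading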
Summary of the method: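 Cellular ATP was quantified by CellTiter-Glo luminescence, read after 30 min at room temperature. Beforehand, HCT116 cells (4000/well) received compound 5 h post-seeding, 217-fold diluted from DMSO, then incubated 16 h at 37C.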

Measured: outcome

Sequence of Cellular tumor antigen p53 (Homo sapiens) (P04637 whole entry, looked up): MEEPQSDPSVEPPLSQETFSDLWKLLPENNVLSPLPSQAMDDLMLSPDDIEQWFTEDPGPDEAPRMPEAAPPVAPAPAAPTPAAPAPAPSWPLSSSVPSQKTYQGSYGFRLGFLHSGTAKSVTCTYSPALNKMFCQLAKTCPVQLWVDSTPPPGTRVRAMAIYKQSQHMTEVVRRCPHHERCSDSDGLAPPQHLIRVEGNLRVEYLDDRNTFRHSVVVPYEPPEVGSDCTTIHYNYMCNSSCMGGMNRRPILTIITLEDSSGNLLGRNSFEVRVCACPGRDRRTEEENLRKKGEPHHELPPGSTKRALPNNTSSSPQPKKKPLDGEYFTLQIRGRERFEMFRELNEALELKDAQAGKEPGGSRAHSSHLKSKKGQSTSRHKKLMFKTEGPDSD

CCCCSCCCC
not listed: [7] | [8] | [9]
inactive: all other assays above

Nc1c(Cl)cc(Cl)cc1[N+](=O)[O-]
not listed: [4] | [5] | [9]
inactive: all other assays above

CCCCCCCCCCCC(=O)OC[C@@H](O)[C@H]1OC[C@H](O)[C@H]1O
not listed: [4] | [7]
inactive: all other assays above

COc1ccc(CCC(C)=O)cc1
not listed: [6] | [7]
inactive: all other assays above

CCOCCOCCOCC
inactive: [1] | [2] | [3] | [9] | [5]

Cc1cccc(Nc2ccccc2)c1
not listed: [6] | [9]
inactive: all other assays above

C=CCCC(=O)/C=C/C1C(C)=CCCC1(C)C (centres undefined)
not listed: [4] | [9]
inactive: all other assays above

CC(=O)O[C@@H]1CC2CCC1(C)C2(C)C (some centres undefined)
not listed: [7]
inactive: all other assays above

C=C(C)CNCC
not listed: [6] | [9]
inactive: all other assays above

CCOC(=O)C1OC1c1ccccc1 (centres undefined)
not listed: [7]
inactive: all other assays above

O=C1NC2NC(=O)NC2N1 (centres undefined)
not listed: [9]
inactive: all other assays above

CCCOCCO
not listed: [4] | [8]
inactive: all other assays above

CC(C)(C)c1ccc(C(=O)O)cc1
not listed: [7] | [8] | [9]
inactive: all other assays above

O=C(O)CNc1ccccc1
not listed: [7]
inactive: all other assays above

CC(C)C(OC(=O)c1ccccc1)C(C)(C)COC(=O)c1ccccc1 (centres undefined)
not listed: [4] | [8]
inactive: all other assays above

O=c1c(O)c(-c2ccc(O)cc2)oc2cc(O)cc(O)c12
not listed: [6] | [7] | [9]
inactive: all other assays above

CCC(C)=O
inactive: [1] | [2] | [3] | [9] | [7]

CC(=O)c1ccccn1
not listed: [8] | [9]
inactive: all other assays above

COC(=O)c1ccc(C)cc1C1=NC(C)(C(C)C)C(=O)N1 (centres undefined) (tested in a mixture with another compound)
not listed: [5] | [8] | [9]
inactive: all other assays above

OCc1ccc(Cl)cc1Cl
not listed: [9]
inactive: all other assays above

CCOC(=O)[C@@H](C)Oc1ccc(Oc2nc3ccc(Cl)cc3o2)cc1
inactive: [1] | [2] | [3] | [4] | [5]

CC(C)CCOC(=O)c1ccccc1
not listed: [4] | [7]
inactive: all other assays above

CCCCCC(C)=O
not listed: [2] | [6] | [9]
inactive: all other assays above

CCCCCCCCCCCCCC(=O)OCC(O)CO (centres undefined)
inactive: [1] | [2] | [3] | [5] | [6]

ON=C1CCCCC1
not listed: [2] | [9]
inactive: all other assays above

CN(C)CCOC(C)(c1ccccc1)c1ccccn1 (centres undefined)
not listed: [2] | [9]
inactive: all other assays above

O=C1CCCC=CCCCCCCCCCC1
inactive: [1] | [3] | [4] | [7]

N#Cc1cscn1
not listed: [2] | [5]
inactive: all other assays above
